Measured values taken from the supplement of paper PMC6089552.
“And” between values parts separate entries of the source, which are not always exact repeats. Equal entries are not always repeated. Out of some 3,200 compounds screened, about 300 (9.4%) showed activity. For the sample, actives were picked, then their nearest neighbours and some compounds at random.

System: A673/TR/shEF
Assay: cell viability (LOESS-normalised, relative to median of negative controls) (log2 ratio); higher = more viable cells (less compound effect), active = hit call of the paper (over 3 MAD below the median)
Settings: treatment time: 72 h
Method in brief: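 Doxycycline, present or absent from 24 h before compounds, was used to induce EWS-FLI1 shRNA knockdown in A673/TR/shEF Ewing sarcoma cells at 1,500 per well in 384-well plates. Cells then received library compounds at two or more concentrations, or DMSO controls, for three days. Viability was measured by CellTiter-Glo luminescence on an Envision reader, and per-plate LOESS correction, division by the negative-control median and log2 transformation followed.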

[1] = 0.25 µM, library screen: screen1, EWS-FLI1 expression: high (no doxycycline)
[2] = 0.25 µM, library screen: screen1, EWS-FLI1 expression: low (doxycycline-induced shRNA knockdown)
[3] = 2.5 µM, library screen: screen1, EWS-FLI1 expression: high (no doxycycline)
[4] = 2.5 µM, library screen: screen1, EWS-FLI1 expression: low (doxycycline-induced shRNA knockdown)
[5] = 0.025 µM, library screen: screen1, EWS-FLI1 expression: high (no doxycycline)
[6] = 0.025 µM, library screen: screen1, EWS-FLI1 expression: low (doxycycline-induced shRNA knockdown)
[7] = 25 µM, library screen: screen1, EWS-FLI1 expression: high (no doxycycline)
[8] = 25 µM, library screen: screen1, EWS-FLI1 expression: low (doxycycline-induced shRNA knockdown)
[9] = 0.25 µM, library screen: screen2, EWS-FLI1 expression: high (no doxycycline)
[10] = 0.25 µM, library screen: screen2, EWS-FLI1 expression: low (doxycycline-induced shRNA knockdown)
[11] = 2.5 µM, library screen: screen2, EWS-FLI1 expression: high (no doxycycline)
[12] = 2.5 µM, library screen: screen2, EWS-FLI1 expression: low (doxycycline-induced shRNA knockdown)
[13] = 0.025 µM, library screen: screen2, EWS-FLI1 expression: high (no doxycycline)
[14] = 0.025 µM, library screen: screen2, EWS-FLI1 expression: low (doxycycline-induced shRNA knockdown)
[15] = 25 µM, library screen: screen2, EWS-FLI1 expression: high (no doxycycline)
[16] = 25 µM, library screen: screen2, EWS-FLI1 expression: low (doxycycline-induced shRNA knockdown)
[17] = 0.103 µM, library screen: screen3, EWS-FLI1 expression: high (no doxycycline)
[18] = 0.103 µM, library screen: screen3, EWS-FLI1 expression: low (doxycycline-induced shRNA knockdown)
[19] = 0.308 µM, library screen: screen3, EWS-FLI1 expression: high (no doxycycline)
[20] = 0.308 µM, library screen: screen3, EWS-FLI1 expression: low (doxycycline-induced shRNA knockdown)
[21] = 0.926 µM, library screen: screen3, EWS-FLI1 expression: high (no doxycycline)
[22] = 0.926 µM, library screen: screen3, EWS-FLI1 expression: low (doxycycline-induced shRNA knockdown)
[23] = 2.8 µM, library screen: screen3, EWS-FLI1 expression: high (no doxycycline)
[24] = 2.8 µM, library screen: screen3, EWS-FLI1 expression: low (doxycycline-induced shRNA knockdown)
[25] = 8.3 µM, library screen: screen3, EWS-FLI1 expression: high (no doxycycline)
[26] = 8.3 µM, library screen: screen3, EWS-FLI1 expression: low (doxycycline-induced shRNA knockdown)
[27] = 25 µM, library screen: screen3, EWS-FLI1 expression: high (no doxycycline)
[28] = 25 µM, library screen: screen3, EWS-FLI1 expression: low (doxycycline-induced shRNA knockdown)

Measured: cell viability (log2)

COS(C)(=O)=O
inactive: [1] 0.0621 | [2] 0.0487 | [3] 0.0611 | [4] -0.0183

O=P(O)(O)Cc1ccccc1
active: [3] -0.281 | [4] -0.453 | [7] -0.356 | [8] -1.06
inactive: [5] 0.115 | [6] -0.0367 | [1] 0.209 | [2] -0.089

CC12CCC3C(CC=C4CC(OS(=O)(=O)O)CCC43C)C1CCC2=O (configuration not stated)
inactive: [9] 0.0737 | [10] -0.00205 | [11] 0.0312 | [12] 0.0129

CCC1(O)CC(OC2CC(N(C)C)C(O)C(C)O2)c2c(cc3c(c2O)C(=O)c2c(O)cccc2C3=O)C1C(=O)OC (configuration not stated)
active: [11] -0.409 | [12] -0.0756 | [15] -4.23 | [16] -3.71
inactive: [13] -0.0129 | [14] 0.0193 | [9] 0.135 | [10] -0.0369

CC[C@@]1(O)C[C@H](OC2C[C@@H](N(C)C)C(O)C(C)O2)c2c(cc3c(c2O)C(=O)c2c(O)ccc(O)c2C3=O)[C@H]1C(=O)OC (some centres not stated)
active: [3] -0.221
inactive: [1] 0.0817 | [2] 0.158 | [4] 0.00788

CC[C@@]1(O)C[C@H](O[C@H]2C[C@H](N(C)C)[C@H](O)[C@H](C)O2)c2c(cc3c(c2O)C(=O)c2c(O)cccc2C3=O)[C@H]1C(=O)OC
inactive: [1] 0.0584 and -0.0862 | [2] -0.00295 and 0.0558
active: [3] -1.99 and -0.594 | [4] -0.405 and -0.193

Cc1o[nH]c(=O)c1CC(N)C(=O)O (configuration not stated)
inactive: [9] 0.115 | [10] 0.0119 | [11] 0.0854 | [12] 0.0272

COc1ccc2c3c1O[C@H]1C(=O)CC[C@@]4(O)C(C2)N(CC2CC2)CCC314 (some centres not stated)
inactive: [9] 0.143 | [10] 0.0949 | [11] -0.028 | [12] 0.00345

C[C@]12CCC3C(CC[C@H]4C[C@@H](Cl)CC[C@]34C)C1CCC2=O (some centres not stated)
inactive: [1] 0.0861 | [2] 0.0822 | [3] 0.109 | [4] 0.0908

CC1CC(Cl)CCC1C(=O)OC(C)(C)C (configuration not stated)
inactive: [1] -0.0203 | [2] 0.0889 | [3] 0.151 | [4] 0.103

Cn1c(=O)c2c(ncn2CCCl)n(C)c1=O
inactive: [1] 0.086 | [2] -0.0151 | [3] -0.000593 | [4] 0.00538

CC(=O)O[C@H]1C[C@@H](OC(C)=O)C(C)(C)C2C[C@@H](OC(C)=O)[C@]3(C)C(CC[C@@]4(C)[C@H](c5ccoc5)C[C@H]5O[C@]543)[C@]21C (some centres not stated)
inactive: [1] 0.134 | [2] 0.0408 | [3] 0.129 | [4] 0.147

C[C@@H]1O[C@H](C[N+](C)(C)C)C[C@H]1O
inactive: [9] 0.143 | [10] 0.0741 | [11] 0.116 | [12] -0.0161

CCCN(CCC)C1CCc2cccc(O)c2C1 (configuration not stated)
inactive: [9] 0.114 | [10] 0.0781 | [11] 0.143 | [12] 0.0595

CC(C)[C@]12O[C@H]1[C@@H]1O[C@@]13[C@@]1(C)CCC4=C(COC4=O)[C@@H]1C[C@@H]1O[C@@]13C2=O
active: [1] -2.66 | [2] -3.01 | [3] -3.24 | [4] -2.91

CC(C)c1ccc2c(c1O)CCC1C3=C(CCC21C)C(=O)OC3 (configuration not stated)
inactive: [1] 0.0257 | [2] 0.104 | [3] 0.151 | [4] 0.343

O=C1C(Cl)=C(Cl)C(=O)C(Cl)=C1Cl
inactive: [1] 0.0885 | [2] 0.0373 | [3] 0.114 | [4] 0.156

ClC1C(Cl)C(Cl)C(Cl)C(Cl)C1Cl (configuration not stated)
inactive: [1] 0.118 | [2] 0.0584 | [3] 0.159 | [4] -0.0362

C[N+]1(C)C2CC(OC(=O)[C@H](CO)c3ccccc3)CC1C1OC12 (some centres not stated)
inactive: [9] 0.208 | [10] 0.126 | [11] 0.131 | [12] 0.157

CCNC(=O)[C@H]1O[C@@H](n2cnc3c(N)ncnc32)[C@H](O)[C@@H]1O
inactive: [9] 0.186 | [10] 0.0998 | [11] 0.0806 | [12] 0.122

COc1cccc2c1cc([N+](=O)[O-])c1c(C(=O)O)cc3c(c12)OCO3
active: [3] -0.209
inactive: [1] 0.0105 | [2] 0.00257 | [4] -0.0027

COc1c2c(cc3c1OCO3)CCN(C)C2
inactive: [1] 0.00337 | [2] -0.0221 | [3] 0.133 | [4] 0.0446

CC(N)Cc1c[nH]c2ccccc12 (configuration not stated)
inactive: [9] 0.229 | [10] 0.175 | [11] 0.0609 | [12] 0.105

CCn1cnc2c(Nc3cccc(Cl)c3)nc(N[C@@H]3CCCC[C@@H]3N)nc21
inactive: [9] 0.222 | [10] 0.14 | [12] -0.0222
active: [11] -0.199

C[C@H]1C[C@@H](O)[C@]2(O)[C@@]13CC(=O)OC[C@@]2(C)[C@](C)(O)C(=O)C3
inactive: [1] 0.0914 | [2] -0.0111 | [3] 0.0806 | [4] 0.024

CN[C@@H]1C[C@H]2O[C@@](C)([C@@H]1OC)n1c3ccccc3c3c4c(c5c6ccccc6n2c5c31)C(=O)NC4
active: [5] -2.08 | [6] -1.86 | [1] -3.68 | [2] -3.78 | [3] -4.25 | [4] -4.31 | [7] -4.11 | [8] -4.31

CC(=O)O[C@H]1C[C@@H](OC(C)=O)C(C)(C)C2C[C@@H](OC(C)=O)[C@]3(C)C(CC[C@@]4(C)[C@H](c5ccoc5)C(=O)[C@H]5O[C@]543)[C@]21C (some centres not stated)
inactive: [1] 0.0663 | [2] 0.135 | [3] 0.0399 | [4] 0.171

c1ccc2c(c1)cc1ccc3cccc4ccc2c1c34
inactive: [1] 0.0949 | [2] 0.14 | [3] 0.11 | [4] 0.179

Cc1c(N)nc(C(CC(N)=O)NCC(N)C(N)=O)nc1C(=O)NC(C(=O)NC(C)C(O)C(C)C(=O)NC(C(=O)NCCc1nc(-c2nc(C(=O)NCCC[S+](C)C)cs2)cs1)C(C)O)C(O[C@@H]1O[C@@H](CO)[C@@H](O)[C@H](O)[C@@H]1O[C@H]1O[C@H](CO)[C@@H](O)[C@H](OC(N)=O)[C@@H]1O)c1cnc[nH]1 (some centres not stated)
inactive: [17] 0.0914 | [18] 0.135 | [19] 0.115 | [20] 0.0961 | [21] 0.0288 | [22] 0.0331 | [23] 0.152 | [24] 0.1 | [25] 0.12 | [26] 0.0649 | [27] 0.18 | [28] 0.0742

O=C(CCCN1CCC2(CC1)C(=O)N(CCc1ccc(N=C=S)cc1)CN2c1ccccc1)c1ccc(F)cc1
inactive: [9] 0.156 | [10] 0.15 | [11] 0.122 | [12] 0.0672

CC1(C(=O)O)C2CCC(O2)C1(C)C(=O)O (configuration not stated)
inactive: [5] 0.144 | [6] -0.0798 | [1] 0.0748 | [2] -0.099 | [9] 0.137 | [10] 0.0724 | [3] -0.00382 | [4] -0.0912 | [11] 0.0145 | [12] 0.0152
active: [7] -0.932 | [8] -0.597

C[C@@]12C(=O)OC(=O)[C@]1(C)[C@H]1CC[C@@H]2O1
inactive: [5] 0.0446 | [6] 0.00348 | [1] 0.0474 | [2] -0.0807 | [9] 0.254 | [10] 0.0884 | [3] 0.0534 | [4] 0.0478 | [11] 0.0871 | [12] 0.00613 | [7] 0.0285 | [8] -0.0214

N[C@@]1(C(=O)O)CC[C@@H](C(=O)O)C1
inactive: [9] 0.102 | [10] 0.109 | [11] 0.101 | [12] 0.133

S=C(NC1CCCCC1)N1CCC(c2cnc[nH]2)CC1
inactive: [9] 0.127 | [10] 0.0827 | [11] 0.121 | [12] 0.058

CCC(C)c1cnc(CC(C)C)c(=O)n1O (configuration not stated)
inactive: [1] 0.088 | [2] 0.0724 | [3] 0.0675 | [4] 0.0404

CCOC(=O)c1cncn1C(C)c1ccccc1 (configuration not stated)
inactive: [17] 0.148 | [18] 0.103 | [19] 0.128 | [20] 0.0765 | [21] 0.0647 | [22] 0.0966 | [23] 0.203 | [24] 0.0919 | [25] 0.131 | [26] 0.046 | [27] 0.154 | [28] 0.157

N#C/C(=C\c1cccc(O)c1)C(=O)O
inactive: [1] 0.0765 | [2] 0.115 | [3] 0.0856 | [4] 0.0942

CC[C@H]1CN2CCc3cc(OC)c(OC)cc3[C@@H]2C[C@@H]1C[C@H]1NCCc2cc(OC)c(OC)cc21
inactive: [13] 0.187 | [14] 0.0478 | [1] 0.11 | [2] 0.116
active: [9] -0.895 | [10] -0.442 | [3] -1.08 | [4] -0.152 | [11] -2.19 | [12] -1.21 | [15] -2.91 | [16] -1.84

COc1cc2c(cc1OC)C(C)NCC2 (configuration not stated)
inactive: [1] 0.121 | [2] 0.123 | [3] 0.193 | [4] 0.143

COc1cc2c(cc1O)CCNC2C (configuration not stated)
inactive: [1] -0.0405 | [2] -0.0233 | [3] 0.0226 | [4] 0.0664
